Records with an inconclusive call do not appear. Entries that show only a call come without a potency. Values without a mark were called inactive. Activity calls are given as the source filed them. Calls come from the whole dose curve.
The compounds below were run against Beta-2 adrenergic receptor (Homo sapiens) (UniProt P07550) (assay: Adrenergic beta2 receptor (ADRB2) small molecule antagonists, cell-based qHTS assay (AID 1963592; note: nearly all actives have a fitted effect of over 50% in size)). Settings: CHO-ADRB2 cells, isoproterenol-stimulated cAMP HTRF ratio, 0.5 h; series mostly up to 92.4 µM.
Beta-2 adrenergic receptor (Homo sapiens), sequence (P07550 whole entry, looked up): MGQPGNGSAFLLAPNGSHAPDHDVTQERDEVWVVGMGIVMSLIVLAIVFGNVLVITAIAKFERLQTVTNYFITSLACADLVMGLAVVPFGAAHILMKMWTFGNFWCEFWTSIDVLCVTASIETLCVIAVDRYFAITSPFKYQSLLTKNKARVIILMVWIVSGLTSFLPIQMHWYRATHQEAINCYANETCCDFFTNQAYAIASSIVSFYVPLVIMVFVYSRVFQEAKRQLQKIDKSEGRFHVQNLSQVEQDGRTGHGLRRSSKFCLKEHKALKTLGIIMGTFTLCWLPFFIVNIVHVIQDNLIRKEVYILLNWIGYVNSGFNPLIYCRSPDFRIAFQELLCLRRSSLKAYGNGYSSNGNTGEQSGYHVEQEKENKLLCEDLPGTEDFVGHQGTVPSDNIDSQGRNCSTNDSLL
From the text: U.S. Tox21 Program National Center for Advancing Translational Sciences [NCATS] Division of Preclinical Innovation [DPI] U.S. Environmental Protection Agency [EPA] National Institutes of Environmental Health Sciences [NIEHS] National Toxicology Program [NTP] U.S. Food and Drug Administration [FDA] Tox21 Assay Overview: Beta adrenergic receptors (Beta-ARs) belong to the G-protein coupled receptor (GPCR) superfamily, includes three subtypes - beta1, beta2, and beta3. Beta1-AR is the predominant receptor subtype expressed in the heart, and beta2-AR is expressed in the kidney, lung, blood vessel and in the heart, and beta3 is found in the adipocytes. Beta1 and 2 ARs couple to Gs protein and elevate cyclic adenosine mono phosphate (cAMP), which activates protein kinase A and leads to the downstream signaling responsible for the physiological actions. Beta-AR agonists or antagonists are the most prescribed therapeutic agents for heart failure and asthma, and these were one of the first target receptors for the rational drug design. Tox21 10K compound library was screened using the cAMP-Gs dynamic assay (Cisbio Bioassays, Shelton, CT) to identify agonists/antagonists of the Gs-coupled human adrenergic, beta2 receptor (ADRB2) in the CHO-ADRB2 cell line (Codex BioSolutions, Inc. Gaithersburg, MD), which stably over-expresses ADRB2. The principle of cAMP-Gs dynamic assay is based on HTRF technology, which facilitates the fluorescence resonance energy transfer (FRET) between donor Europium cryptate and acceptor d2-labeled cAMP. The cAMP generated within cells competes with the red acceptor, d2-labled cAMP, for binding to the monoclonal anti-cAMP-cryptate (Europium donor). An increase in intracellular cAMP leads to the disruption of FRET signal, and the signal is inversely proportional to the cAMP concentration. Propranolol HCl (Sigma-Aldrich, St. Louis, MO) was used as a positive control in the screening.
Tox21 Assay Protocol Summary: CHO-ADRB2 cells were dispensed at 1,000/well in 4uL assay medium into white/solid 1536-well plates (Greiner Bio-One North America Inc., Monroe, NC) using a Multidrop Combi dispenser (ThermoFisher Scientific, Waltham, MA). The assay plates were incubated at 37C and 5% CO2 for an overnight (18-20hr). Then positive control and test compounds dissolved in DMSO were transferred to the assay plates at 23nL using a Pintool station (Wako, San Diego, CA). Following the compound and positive control transfer, 1uL agonist-stimulation mix containing 1nM Isoproterenol HCl, 100uM IBMX and 25uM Ro-20-1724 was added to each well of the assay plates using BioRAPTR Flying Reagent Dispenser (FRD, Beckman Coulter, Brea, CA). The assay plates were incubated at room temperature for 0.5hr. Then 2.5ul each d2-labled cAMP and anti-cAMP-cryptate solutions were added separately to each well of the assay plates using an FRD and the assay plates were incubated at room temperature for 1hr. The fluorescence signal was measured at two different wavelengths (665nm and 615nm) using an Envision plate reader (Perkin Elmer, Shelton, CT). Data were expressed as the ratio of 665 nm/615 nm.
Potency is the fitted concentration of half-maximal effect.

Structure (SMILES)	Potency	activity change, negative = inhibition
O=c1cc(-c2ccc(O)cc2)oc2cc(O)cc(O)c12	inactive	
C=C(C)C(=O)OCCOCCOC(=O)C(=C)C	inactive	
COc1ccnc(CS(=O)c2nc3ccc(OC(F)F)cc3[nH]2)c1OC (stereo not given)	inactive	
Cc1ccccc1N=C(N)N=C(N)N	inactive	
O=P(c1ccccc1)(c1ccccc1)c1ccccc1	inactive	
O=C(O)c1nc(Cl)c(Cl)c(Cl)c1Cl	inactive	
CCCCCCCC/C=C\CCCCCCCC(=O)NCc1ccc(O)c(OC)c1	inactive	
CCC(=O)OCCOc1ccccc1	inactive	
CC(C)c1ccc2cc(C(C)C)ccc2c1	inactive	
CC(C)N(C)C	inactive	
Cc1cc(O)c2ccccc2c1O	inactive	
CN1CCN(C2=Nc3cc(Cl)ccc3Nc3ccccc32)CC1	inactive	
CC(=O)SCc1ccco1	inactive	
COC(=O)C1=C(C)NC(C)=C(C(=O)OCC(C)=O)C1c1ccccc1[N+](=O)[O-] (stereo not given)	inactive	
CC(=O)Nc1ccc(/C=N/NC(N)=S)cc1	inactive	
CCOC(=O)c1ccc(C#Cc2ccc3c(c2)C(C)(C)CCS3)nc1	inactive	
CCCCCCCCCOC(=O)CCCCC(=O)OCCCCCCC	15.4 µM (active)	
CN(C)CC/C=C1\c2ccccc2Sc2ccc(Cl)cc21	inactive	
CN(C)CC[C@@H](c1ccc(Cl)cc1)c1ccccn1	inactive	
CCOC(=O)c1ccc(N(C)C)cc1	inactive	

Structure (SMILES)	Potency	activity change, negative = inhibition
c1ccc(-c2ccccn2)nc1	inactive	
CCCCN(CCN(CCCC)C(=O)N1CCOCC1)C(=O)N1CCOCC1	inactive	
O=Cc1ccccc1Cl	inactive	
O=C1Cc2cc(CCN3CCN(c4nsc5ccccc45)CC3)c(Cl)cc2N1	inactive	
CCC(C)(C)OC	inactive	
C=C(C)C1CC=C(C)C(=O)C1 (stereo not given)	inactive	
Cc1cccc(C)c1NC(=O)C(C)N (stereo not given)	inactive	
O=S(=O)(O)SSS(=O)(=O)O	inactive	
OC(CCN1CCCCC1)(c1ccccc1)C1CC2C=CC1C2 (stereo not given)	inactive	
c1ccc2c(c1)CCCC2C1=NCCN1 (stereo not given)	inactive	
COc1cc(C(C)C)c2c(c1)S(=O)(=O)N(COc1cc(=O)n3cccc(OCCN4CCCCC4)c3n1)C2=O		1.57% [at 19 µM]
Clc1nc2ccccc2nc1Cl	inactive	
CCCc1ccc(OCC(=O)N2CCN(C(=O)COc3ccc(CCC)cc3OC)CC2)c(OC)c1	inactive	
COc1cccc2c1C(=O)c1c(O)c3c(c(O)c1C2=O)C[C@@](O)(C(=O)CO)C[C@@H]3O[C@H]1C[C@H](N)[C@H](O[C@@H]2CCCCO2)[C@H](C)O1	inactive	
CC(C)c1nnc2ccc(-c3ocnc3-c3cc(F)ccc3F)cn12	inactive	
O=C(OCCc1ccccc1)c1ccccc1	inactive	
C=CC(=O)[O-].C=CC(=O)[O-].[Zn+2]	inactive	
CC1=CC(=O)/C(=C(/C)O)C(=O)O1	inactive	
NNC(=O)CCCCC(=O)NN	inactive	
CC(C)(C)CC(C)(C)c1ccccc1O	inactive	
